Experimental data from publication PMC5540273 (PLoS ONE, 2017).

Assays:
Conditions in all cases: concentration: 1 μM, replicates: in singlicate; n = 1
[1] = system: T1, DCAMKL2
T1 construct: gene DCLK2

[2] = system: T2, DCAMKL3
T2 construct: gene DCLK3

[3] = system: DDR1
[4] = system: DDR2
[5] = system: T3, DLK
T3 construct: gene MAP3K12

[6] = system: T4, DMPK2
T4 construct: gene CDC42BPG

[7] = system: DMPK
[8] = system: T5, DRAK1
T5 construct: gene STK17A

[9] = system: T6, DRAK2
T6 construct: gene STK17B

[10] = system: DYRK1A
[11] = system: DYRK1B
[12] = system: DYRK2
[13] = system: EGFR
[14] = system: EIF2AK1
[15] = system: EPHA1
[16] = system: EPHA2
[17] = system: EPHA3
[18] = system: EPHA4
[19] = system: EPHA5
[20] = system: EPHA6
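Note: KINOMEscan kinase panel screen.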

SMILES	%Inh [1] [%]	%Inh [2] [%]	%Inh [3] [%]	%Inh [4] [%]	%Inh [5] [%]	%Inh [6] [%]	%Inh [7] [%]	%Inh [8] [%]	%Inh [9] [%]	%Inh [10] [%]	%Inh [11] [%]	%Inh [12] [%]	%Inh [13] [%]	%Inh [14] [%]	%Inh [15] [%]	%Inh [16] [%]	%Inh [17] [%]	%Inh [18] [%]	%Inh [19] [%]	%Inh [20] [%]
Cc1ccc(NC(=O)c2cccc(N3CCCCC3)c2)cc1-c1ccc(C(=O)NCC2CC2)cc1 [GSK1917008]	19	0	100	64	8	100	3	0	9	27	0	18	35	8	18	33	4	37	3	34
CC(=O)Nc1cn2nc(Oc3cccc(NC(=O)c4cccc(C(F)(F)F)c4)c3)ccc2n1	24	9	98.3	100	0	1	0	0	11	0	0	0	58	0	75	99.2	65	96	96.2	94.3
Cl.Cl.NC(CNC(=O)c1cc(Br)c(-c2ccnc3[nH]ccc23)s1)c1ccccc1 (stereo not shown) [GSK1322949]	18	0	0	29	43	59	72	93.8	4	84	95	80	17	1	24	1	26	0	0	0
N#CC1(c2cccc(C(=O)Nc3cccc(Oc4ccc5nc(NC(=O)C6CC6)sc5n4)c3)c2)CC1	0	0	98.6	99.2	0	6	5	2	7	0	1	0	36	0	76	97.1	50	81	89	91.3
CCNc1nccc(-c2c(-c3ccc(F)cc3)ncn2C2CCN(C)CC2)n1	0	5	70	4	0	8	0	16	0	0	0	100	0	0	0	0	0	5	0	0
Cn1cc(-c2ccc3c(c2)CCN3C(=O)Cc2cc(F)cc(F)c2F)c2c(N)ncnc21 [GSK2634140]	0	0	72	27	31	56	0	0	0	16	4	5	16	80	4	9	0	6	0	1
COc1cccc(C2=C(Nc3cccc(O)c3)C(=O)NC2=O)c1 [SB-390771]	0	31	0	17	26	0	0	0	0	57	24	9	41	3	0	29	0	27	0	24
CCOc1nccc(-c2c(-c3ccc(F)cc3)ncn2C2CCNCC2)n1 [SB-249175]	24	10	0	7	0	75	15	0	0	1	50	6	9	45	10	0	13	4	0	7
Cc1ccc(C)c(NC(=O)Nc2ccc(C)c(-c3ccc(C(=O)Nc4ccncc4)cc3)c2)c1 [GSK1398473]	0	13	99.8	72	0	1	4	0	0	36	25	10	35	0	0	19	0	29	15	16
Cl.Cl.NCC(NC(=O)c1cc(-c2cccnc2)c(-c2ccnc3[nH]ccc23)s1)c1ccccc1 (stereo not shown) [GSK1323434]	9	0	11	55	34	51	79	19	0	48	17	33	72	0	4	10	40	0	0	2
CCn1c(-c2nonc2N)nc2c(-c3ccccc3)ncc(OCCCN)c21.O=C(O)C(F)(F)F.O=C(O)C(F)(F)F [GSK260205]	9	70	26	31	0	100	0	5	2	23	0	14	56	90.8	24	0	12	0	0	0
CN(C)CCNS(=O)(=O)c1ccc(-c2ccnc3[nH]ccc23)cc1 [GSK977620]	16	15	7	0	26	30	74	71	28	69	47	64	37	0	24	14	0	0	0	0
CN(c1ccc(F)c(NC(=O)c2cccc(OC(C)(C)C#N)c2Cl)c1)c1ccc2nc(NC(=O)C3CC3)sc2n1	0	0	100	97	2	14	0	0	0	0	46	0	64	7	58	67	31	20	0	27
Cc1cccc(Nc2nc(N[C@H]3CCCC[C@H]3N)ncc2C(N)=O)c1.Cl [GSK986310]	3	35	6	0	19	21	59	4	18	26	37	24	38	22	26	11	58	6	2	6
Cc1nn2c(=O)cc(N3CCO[C@H](C)C3)nc2n1Cc1cccc(Cl)c1Cl [GSK2373693]	6	34	18	0	0	0	1	0	11	48	11	12	28	1	1	21	0	0	0	0
COC(=O)Nc1nc2ccc(Oc3ccc(CC(=O)Nc4cc(C(F)(F)F)ccc4F)cc3)cc2[nH]1 [GW680903]	0	0	100	97.4	30	0	0	54	0	13	8	0	30	3	12	54	100	21	0	34
CCNC(=O)/C=C/c1n[nH]c2cc(Sc3ccccc3C(=O)NC)ccc12	11	30	0	0	9	3	3	49	0	21	0	7	23	29	9	7	0	5	42	16
